Bioassay records as filed in PubChem.
Most compounds without a hit are left out; they make up all but 1.1% or so of the library.
IDE cell activ: boosts human insulin-degrading enzyme activity in HEK cells. P14735. FAbeta-B cleavage, fluorescence polarization; 0% vehicle, 100% cell-free pure enzyme wells. activation, % at 5.96 µM. actives 0.073% (n = 340,000);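 active = activation above the mean of all tested compounds plus 3 SD, set per screening campaign, cut at about 17% in these data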
LANA-H2A inh: blocks KSHV LANA binding to histone H2A/H2B; Q9QR71; cell-free LANA-H2A/H2B peptide, fluorescence polarization; actives 0.6% (n = 320,000); inhibition, % (concentration not given with the values); in the data active = inhibition mostly above about 10%, no sharp cut-off; inactive = mostly below about 6.7%
HDAC3 inh: blocks human histone deacetylase 3; O15379; recombinant HDAC3, fluorogenic peptide/trypsin coupled, fluorescence; inhibition, % at 8.3 µM; actives 0.15% (n = 320,000); AID 2718; in the data active = inhibition above about 26%, passing the limit was not always enough
Target sequence (O15379 whole entry, looked up): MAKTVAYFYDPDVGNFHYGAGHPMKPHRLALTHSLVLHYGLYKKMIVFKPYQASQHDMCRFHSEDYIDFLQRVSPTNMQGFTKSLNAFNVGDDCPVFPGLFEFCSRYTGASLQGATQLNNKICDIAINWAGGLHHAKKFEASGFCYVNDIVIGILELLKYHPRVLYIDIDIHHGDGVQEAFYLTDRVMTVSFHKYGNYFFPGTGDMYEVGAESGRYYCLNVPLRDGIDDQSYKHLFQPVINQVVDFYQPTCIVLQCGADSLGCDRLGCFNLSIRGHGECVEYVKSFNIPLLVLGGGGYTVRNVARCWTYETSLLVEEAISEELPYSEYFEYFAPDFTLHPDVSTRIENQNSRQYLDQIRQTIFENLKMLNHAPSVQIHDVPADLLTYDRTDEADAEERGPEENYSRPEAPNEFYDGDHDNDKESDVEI
IDE cell inh: inhibitors of human insulin-degrading enzyme in cells; P14735; HEK cells, FAbetaB cleavage, fluorescence polarization; inhibition, % at 5.59 µM; actives 0.41% (n = 320,000); AID 434962;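 active = percent inhibition above the average of all tested compounds plus 3 SD, set per screening campaign, cut at about 16% in these data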;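 note: IDE supplied by intact live HEK cells; FP after avidin binding of uncleaved biotin substrate so inhibition keeps polarization high; 0% = DMSO wells and 100% = 60 µM reference IDE inhibitor Ii1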
IDE cell inh cf: cellular human IDE inhibition, confirmation; shares compounds with IDE cell inh; HEK cells, FAbetaB cleavage, fluorescence polarization; inhibition, % at 5.59 µM; actives 51% (n = 1,200); AID 435028;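 active = mean inhibition across triplicate wells above the cutoff set by the earlier primary insulin-degrading enzyme screen, cut at about 16% in these data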;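 note: 0% = DMSO wells and 100% = 60 µM reference IDE inhibitor Ii1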
HEK293 tox: counter-screen for IDE inhibitors: cytotoxicity in HEK cells | actives 28% (n = 1,200) | HEK293 cytotoxicity, ATP luminescence | shares compounds with IDE cell inh | inhibition, % at 5.59 µM; in the data active = inhibition above about 22%;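 note: 0% = vehicle wells and 100% = reference cytotoxic drug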
* hit, by the source's call; x = no result given.

SMILES	IDE cell activ	LANA-H2A inh	HDAC3 inh	IDE cell inh	IDE cell inh cf	HEK293 tox
CC(=O)O[C@@H]1C[C@H]2C(C)(C)C(=O)C=C[C@]2(C)[C@H]2CC[C@@]3(C)[C@H](c4ccoc4)OC(=O)[C@H]4O[C@]43[C@@]21C	-40.5	1.2	3.2	18.1*	7.0	58.2*
CCOC1=C/C(=C/c2c(N)n3nc(CC(=O)N4CCCC4)sc3nc2=O)C=CC1=O	-87.9	-3.0	-0.8	30.3*	38.6*	11.9
CCOc1ccc2nc(NC(=O)CSc3nc4c(c(=O)n(C)c(=O)n4C)n3C(C)C)sc2c1	-1.5	-1.2	8.4	-3.3	x	x
Cc1ccc(S(=O)(=O)N2CCC[C@H]2C(=O)OC(C)C(=O)Nc2ncc(Cl)cc2Cl)cc1 (stereo partly drawn)	6.3	-2.6	-4.9	-0.6	x	x
O=C(/C=C/c1ccc(Cl)cc1)NC(=S)Nc1ccc(NC(=O)c2ccco2)cc1	-20.4	1.6	-0.2	43.4*	16.7*	77.4*
COc1ccc(N(CC(=O)NCCc2ccc(Cl)cc2)S(=O)(=O)c2c(C)[nH]c(=O)[nH]c2=O)cc1	2.8	-1.0	-3.9	-2.4	x	x
C/C(=N\NC(=O)c1cc(-c2cccc([N+](=O)[O-])c2)n[nH]1)c1ccc(F)cc1	x	1.0	6.3	0.0	x	x
COc1ccc(/C=N/NC(=O)c2cccc(COCC(F)(F)C(F)F)c2)cc1	-4.0	x	x	1.1	x	x
CCC(=O)NC(c1ccco1)c1cc(Cl)c2ccccc2c1O (stereo not drawn)	-8.5	-0.7	6.3	16.2*	9.2	11.7
Oc1ccc2c(ccc3[nH]cnc32)c1	3.2	3.2	0.7	3.2	x	x
